Assay results published in PubChem BioAssay (NCATS).
Where “and” joins values, the source holds several entries; their conditions need not be identical. Equal values may be shown once. Inconclusive results are not listed. Entries that show only a call come without a potency. Calls of active or inactive are those of the source. Unless noted, calls come from the whole dose curve; as a rule, active = well fitted curve in the direction sought with a large enough effect; inconclusive = small, poorly fitted or top-dose-only effect, or another doubt; inactive = no such curve, though single readings can be large; an effect the other way counts as inactive or inconclusive.

Tests used:
[1] = molecular target: RecQ-like DNA helicase BLM (Homo sapiens) (UniProt P54132); experiment: qHTS Validation Assay for Inhibitors of Bloom's syndrome helicase (BLM) (AID 2364)
Outline: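 Forked 20-bp duplex substrate (200 nM, TAMRA/BHQ-2) plus 2 mM ATP added after 15 min compound preincubation with 50 nM enzyme, pH 8.0, poly(dI-dC) 2.5 ug/ml. Strand separation followed by fluorescence (525/598 nm) over 2 h, normalized to enzyme-free and DMSO controls.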

[2] = Validation screen for small molecules that induce DNA re-replication in MCF 10A normal breast cells (AID 463097); note: nearly all actives have a fitted effect of over 60% in size
Outline: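 Following 48 hr compound incubation (37 C, 5% CO2), MCF 10A cells receive Hoechst for 40 min at 37 C. Nuclei are then scanned (excitation 405 nm, emission 500-530 nm) for total fluorescence intensity.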

[3] = qHTS drug screen for cell cycle checkpoint inhibitors in PARPi-resistant BRCA-mutant ovarian cancer cell lines. (AID 1963452; calls by dose curve); conditions: PEO1/OlaR viability, CellTiter-Glo luminescence, 96 h, stronger effect = lower value
Outline: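 PEO1, PEO4 and PEO1/OlaR ovarian cancer cells, 600 per well, exposed 96 h at 37C to a dilution series. Viability read by CellTiter-Glo luminescence, normalized to DMSO and empty wells; activity summarized as Z-AUC.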

[4] = molecular target: Guanine nucleotide-binding protein G(i) subunit alpha-1 (Homo sapiens) (UniProt P63096); experiment: qHTS Assay for Inhibitors of RGS12 GoLoco Motif Activity (Green Fluorophore) (AID 879);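 note: negative values mean loss of peptide binding seen as reduced polarization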
Outline: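 Fluorescence polarization assay: 50 nM Gαi1 with 10 nM FITC-labeled RGS12 GoLoco peptide in 10 mM Tris pH 7.5, 150 mM NaCl, 0.1 mM GDP, 0.05% NP40, 10 min at room temperature with compound.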

[5] = qHTS Assay for Identification of Small Molecule Antagonists for NFkB Signaling Pathway (AID 895; active = well fitted inhibition curve with a large enough effect in the signal ratio, with a control signal flat, not every such curve was filed as active; the % refers to the signal ratio; note: potency is the fitted concentration of half-maximal effect)
Outline: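 Beta-lactamase reporter read-out (460 and 530 nm emission ratio, 405 nm excitation, 2 hrs substrate loading RT) after 5 hr stimulation with 10 pM TNF alpha in compound-treated NFkB-bla ME-180 cells in low-serum medium.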

[6] = qHTS Assay for Identification of Small Molecule Agonists for Thrombopoietin (TPO) Signaling Pathway (AID 917)
Outline: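 IL-3-dependent murine pro-B Ba/F3 cells, stably transfected with human TPO receptor and GpIIb-promoter luciferase, are incubated 24 hrs at 37 C with test compound and 26 pM TPO; luciferase signal is read after 10 min at room temperature.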

[7] = molecular target: Pyruvate kinase PKM (Homo sapiens) (UniProt P14618); experiment: qHTS Assay for Activators of Human Muscle Pyruvate Kinase (AID 954; active = well fitted curve in the direction sought with a large enough effect, not every such curve was filed as active)
Outline: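 Enzyme was run at intermediate activity so both inhibitors and activators could be detected. ATP formed from ADP and PEP by 0.1 nM human PKM2 during a 1 h room-temperature incubation was quantified by coupled luciferase luminescence.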

[8] = molecular target: Alpha-galactosidase (Coffea arabica) (UniProt Q42656); experiment: Counterscreen for Glucocerebrosidase Inhibitors: qHTS Assay for Coffee Bean alpha-Galactosidase at pH 4.5 (AID 957); note: series mostly up to about 77 µM
Outline: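 AC50 values derive from Hill-equation modeling of concentration-response data, normalized to no-enzyme and full-activity controls. The pH 4.5 citrate assay used 2 nM coffee bean enzyme and 80 uM fluorogenic substrate for 20 min.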

[9] = molecular target: Alpha-galactosidase A (Homo sapiens) (UniProt P06280); experiment: Counterscreen for Glucocerebrosidase Inhibitors: qHTS Assay for Human alpha-Galactosidase at pH 4.5 (AID 992)
Outline: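 Read-out is 4-methylumbelliferone fluorescence (365 nm excitation, 440 nm emission) after a pH 10 NaOH/glycine stop. Reactions held 2 nM enzyme and 80 uM substrate at pH 4.5 for 20 min at room temperature.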

[10] = molecular target: alpha-glucosidase (Oryza sativa, rice) (UniProt Q653V4); experiment: Counterscreen for Glucocerebrosidase Inhibitors: qHTS Assay for Rice alpha-Glucosidase at pH 5.0 (AID 997)
Outline: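 Rice alpha-glucosidase (4 nM final) with 400 uM 4-methylumbelliferyl-alpha-D-glucopyranoside in citrate buffer pH 5.0, 20 min at room temperature, stopped at pH 10; fluorescence 365/440 nm, compounds 0.7 nM–77 uM, AC50 from Hill fits.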

[11] = Viability counterscreen for antagonist of constitutive androstane receptor (CAR) against the NCATS DSHEA and TCM libraries (AID 1794837);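 note: compound exposure lasted 24 h before viability reading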
Outline: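 Counterscreen performed in a 1536-well qHTS format using HepG2-CYP2B6-hCAR cells; samples titrated in the presence of 48 uM CITCO, with viability measured fluorometrically (405/540 nm) after 24 h.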

[12] = Viability counterscreen for agonist of constitutive androstane receptor (CAR) against the NCATS DSHEA and TCM libraries (AID 1794838);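 note: HepG2 cells with CYP2B6 reporter and hCAR plus 0.75 µM PK11195 antagonist; cells exposed to compound for 24 h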
Outline: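 Multiplexed counterscreen: after 24 h compound exposure with 0.75 uM PK11195, HepG2-CYP2B6-hCAR viability was quantified fluorimetrically (CellTiter-Fluor, 405/540 nm) prior to the ONE-Glo luciferase read.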

[13] = HepG2 viability counterscreen (readout 2: ATP content) against the NCATS DSHEA and TCM libraries (AID 1794840);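 note: HepG2 cells exposed to substances for about 24 h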
Outline: (§1)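 After HepG2 cells attach for ~4 h, substances are added and incubated ~24 h at 37C, 5% CO2. GF-AFC fluorescence then CellTiter-Glo luminescence give protease and ATP readouts.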

[14] = HepG2 viability counterscreen (readout 1: protease activity) against the NCATS DSHEA and TCM libraries (AID 1794841);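 note: cells exposed to compounds for about 24 h before the protease read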
Outline: as §1

[15] = Counterscreen for APE1 Inhibitors: Fluorescent Dye Displacement Validation Assay (AID 1707)
Outline: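 ThO 250 nM + dsDNA 50 nM (THF abasic site, 5'-TAMRA), Tris-HCl pH7.5/50mM NaCl/2 mM MgCl2/0.01% Tween-20; compounds pin-transferred; ex 480/em 540 nm endpoint. Neutral = no compound; no-DNA ThO wells = negative control.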

[16] = molecular target: Rap guanine nucleotide exchange factor 4 (Homo sapiens) (UniProt Q8WZA2); experiment: Confirmatory qHTS for agonist of cAMP-regulated guanine nucleotide exchange factor 4 (EPAC2) (AID 1645884);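 note: nucleotide exchange releases bodipy-GDP from Rap1 and this lowers its fluorescence; nearly all actives have a fitted effect of over 65% in size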
[17] = molecular target: Estrogen receptor (Homo sapiens) (UniProt P03372); experiment: qHTS assay for small molecule agonists of estrogen receptor alpha signaling (AID 588514; calls by dose curve; note: nearly all actives have a fitted effect of over 70% in size; note: potency is the fitted concentration of half-maximal effect)
Outline: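 Reporter-gene assay. […] controls beta-lactamase in HEK 293 GripTite cells; after 18 hrs with compound, CCF4 substrate is added for 2 hrs and fluorescence is read.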

[18] = molecular target: Peroxisome proliferator-activated receptor delta (Homo sapiens) (UniProt Q03181); experiment: qHTS assay for small molecule agonists of peroxisome proliferator-activated receptor delta signaling (AID 588534; calls by dose curve)
Outline: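 Reporter cells were plated and held 5 hrs at 37 C before compounds were added. After 18 hrs at 37 C, CCF4 dye was loaded for 2 hrs at RT and fluorescence measured.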

[19] = qHTS assay for small molecule antagonists of peroxisome proliferator-activated receptor delta signaling (AID 588535); conditions: HEK293T PPARd-UAS-bla, beta-lactamase FRET ratio, 18 h; 460 nm channel;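 note: cells co-treated with a PPAR-delta agonist as stimulator during compound exposure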
Outline: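 Cell-based beta-lactamase assay in antagonist mode: 4000 HEK293T PPAR-delta-UAS-bla cells per well, 5 hr preincubation then 18 hr compound incubation at 37 C. IC50 obtained by Hill equation fitting.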

[20] = Cell Viability - LYMP2-010 (AID 981);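 note: cells exposed to compound for 24 hours at 37 °C; nearly all actives have a fitted effect of over 55% in size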; note: potency is the fitted concentration of half-maximal effect
Outline: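 Acute toxicity is scored as a concentration-dependent loss of cellular ATP in human lymphoblastoid cells after 24 hr compound exposure in complete medium. Tetraoctylammonium bromide is the positive control.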

Sequence of RecQ-like DNA helicase BLM (Homo sapiens) (P54132 whole entry, looked up): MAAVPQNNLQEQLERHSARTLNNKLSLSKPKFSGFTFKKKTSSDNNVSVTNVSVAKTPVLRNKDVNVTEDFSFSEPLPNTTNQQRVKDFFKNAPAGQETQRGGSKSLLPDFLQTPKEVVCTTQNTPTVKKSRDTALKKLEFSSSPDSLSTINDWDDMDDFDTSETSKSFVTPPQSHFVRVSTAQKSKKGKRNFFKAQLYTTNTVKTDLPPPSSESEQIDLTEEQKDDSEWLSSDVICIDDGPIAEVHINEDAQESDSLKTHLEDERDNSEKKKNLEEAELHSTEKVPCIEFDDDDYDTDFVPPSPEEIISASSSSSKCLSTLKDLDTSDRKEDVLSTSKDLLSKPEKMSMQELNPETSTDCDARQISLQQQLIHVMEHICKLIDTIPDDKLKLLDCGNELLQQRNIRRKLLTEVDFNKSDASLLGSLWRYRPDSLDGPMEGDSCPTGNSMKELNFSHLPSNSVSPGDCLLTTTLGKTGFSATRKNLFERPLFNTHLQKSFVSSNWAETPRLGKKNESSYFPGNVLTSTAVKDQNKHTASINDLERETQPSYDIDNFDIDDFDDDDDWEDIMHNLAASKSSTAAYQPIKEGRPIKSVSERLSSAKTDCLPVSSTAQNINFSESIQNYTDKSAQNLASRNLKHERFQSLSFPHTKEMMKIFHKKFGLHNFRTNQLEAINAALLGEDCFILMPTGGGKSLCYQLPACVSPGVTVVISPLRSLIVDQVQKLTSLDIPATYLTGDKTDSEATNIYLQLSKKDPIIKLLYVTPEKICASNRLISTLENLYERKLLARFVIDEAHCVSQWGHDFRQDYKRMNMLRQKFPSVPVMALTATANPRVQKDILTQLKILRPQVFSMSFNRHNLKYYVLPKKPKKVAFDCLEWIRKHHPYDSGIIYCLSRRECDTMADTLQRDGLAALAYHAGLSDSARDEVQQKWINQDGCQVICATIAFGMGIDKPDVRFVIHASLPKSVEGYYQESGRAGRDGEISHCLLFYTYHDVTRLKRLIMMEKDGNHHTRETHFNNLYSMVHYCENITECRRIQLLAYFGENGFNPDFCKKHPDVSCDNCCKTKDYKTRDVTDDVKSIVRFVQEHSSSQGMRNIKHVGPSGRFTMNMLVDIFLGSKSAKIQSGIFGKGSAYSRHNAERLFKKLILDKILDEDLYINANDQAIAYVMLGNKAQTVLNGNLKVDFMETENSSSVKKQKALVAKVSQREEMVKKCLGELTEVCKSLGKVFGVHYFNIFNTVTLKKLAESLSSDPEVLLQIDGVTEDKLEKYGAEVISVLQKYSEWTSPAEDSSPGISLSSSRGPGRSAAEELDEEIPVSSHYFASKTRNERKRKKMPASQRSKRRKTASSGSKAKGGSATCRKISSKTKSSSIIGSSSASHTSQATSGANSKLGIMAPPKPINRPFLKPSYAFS
Sequence of Peroxisome proliferator-activated receptor delta (Homo sapiens) (Q03181 whole entry, looked up): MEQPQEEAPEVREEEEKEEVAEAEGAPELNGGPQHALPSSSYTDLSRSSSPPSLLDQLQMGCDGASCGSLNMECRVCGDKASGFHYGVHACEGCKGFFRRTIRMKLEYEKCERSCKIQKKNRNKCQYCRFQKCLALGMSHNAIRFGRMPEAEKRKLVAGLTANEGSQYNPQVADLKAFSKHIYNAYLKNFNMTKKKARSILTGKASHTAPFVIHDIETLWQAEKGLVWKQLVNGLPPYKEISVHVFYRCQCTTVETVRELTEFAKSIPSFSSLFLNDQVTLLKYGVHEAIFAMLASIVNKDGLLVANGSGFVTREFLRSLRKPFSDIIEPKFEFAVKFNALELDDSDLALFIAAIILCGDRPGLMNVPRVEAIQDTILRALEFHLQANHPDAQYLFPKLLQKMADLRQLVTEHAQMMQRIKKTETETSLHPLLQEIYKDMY
Sequence of Guanine nucleotide-binding protein G(i) subunit alpha-1 (Homo sapiens) (P63096 whole entry, looked up): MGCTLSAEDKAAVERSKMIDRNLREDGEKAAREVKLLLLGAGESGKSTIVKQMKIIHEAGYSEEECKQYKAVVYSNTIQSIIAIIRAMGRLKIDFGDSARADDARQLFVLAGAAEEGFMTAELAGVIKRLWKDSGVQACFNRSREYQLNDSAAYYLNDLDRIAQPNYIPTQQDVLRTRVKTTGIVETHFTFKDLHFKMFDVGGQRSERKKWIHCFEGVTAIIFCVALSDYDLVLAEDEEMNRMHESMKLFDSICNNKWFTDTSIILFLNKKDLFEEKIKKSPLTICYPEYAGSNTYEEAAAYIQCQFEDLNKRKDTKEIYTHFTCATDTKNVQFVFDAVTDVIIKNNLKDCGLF
Sequence of Estrogen receptor (Homo sapiens) (P03372 whole entry, looked up): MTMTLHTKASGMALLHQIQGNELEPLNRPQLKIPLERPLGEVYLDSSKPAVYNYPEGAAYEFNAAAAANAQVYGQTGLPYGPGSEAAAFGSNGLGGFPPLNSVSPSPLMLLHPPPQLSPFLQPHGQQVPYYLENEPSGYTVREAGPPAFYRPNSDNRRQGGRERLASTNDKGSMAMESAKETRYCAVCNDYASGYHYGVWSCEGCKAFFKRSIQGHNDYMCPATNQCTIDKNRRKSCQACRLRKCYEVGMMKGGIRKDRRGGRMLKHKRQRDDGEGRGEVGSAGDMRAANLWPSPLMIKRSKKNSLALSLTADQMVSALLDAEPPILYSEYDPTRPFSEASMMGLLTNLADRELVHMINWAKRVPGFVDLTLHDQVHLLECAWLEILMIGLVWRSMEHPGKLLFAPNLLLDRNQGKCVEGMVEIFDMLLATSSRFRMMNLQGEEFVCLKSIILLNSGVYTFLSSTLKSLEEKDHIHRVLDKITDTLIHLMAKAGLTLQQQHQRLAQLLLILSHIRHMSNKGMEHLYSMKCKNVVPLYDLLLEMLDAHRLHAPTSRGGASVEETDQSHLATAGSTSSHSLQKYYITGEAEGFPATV
Sequence of Alpha-galactosidase A (Homo sapiens) (P06280 whole entry, looked up): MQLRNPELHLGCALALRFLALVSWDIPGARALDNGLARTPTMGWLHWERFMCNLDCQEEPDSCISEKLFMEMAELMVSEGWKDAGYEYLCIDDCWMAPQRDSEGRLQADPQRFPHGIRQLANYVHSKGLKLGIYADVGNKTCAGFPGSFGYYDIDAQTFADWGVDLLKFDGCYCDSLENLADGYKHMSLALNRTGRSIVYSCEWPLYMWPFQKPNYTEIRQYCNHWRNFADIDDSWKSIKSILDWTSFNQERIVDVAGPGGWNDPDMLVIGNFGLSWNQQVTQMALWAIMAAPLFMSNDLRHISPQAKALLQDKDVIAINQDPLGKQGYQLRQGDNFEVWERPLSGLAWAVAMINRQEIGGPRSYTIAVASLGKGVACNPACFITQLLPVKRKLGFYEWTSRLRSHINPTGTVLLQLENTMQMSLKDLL
Sequence of Alpha-galactosidase (Coffea arabica) (Q42656 whole entry, looked up): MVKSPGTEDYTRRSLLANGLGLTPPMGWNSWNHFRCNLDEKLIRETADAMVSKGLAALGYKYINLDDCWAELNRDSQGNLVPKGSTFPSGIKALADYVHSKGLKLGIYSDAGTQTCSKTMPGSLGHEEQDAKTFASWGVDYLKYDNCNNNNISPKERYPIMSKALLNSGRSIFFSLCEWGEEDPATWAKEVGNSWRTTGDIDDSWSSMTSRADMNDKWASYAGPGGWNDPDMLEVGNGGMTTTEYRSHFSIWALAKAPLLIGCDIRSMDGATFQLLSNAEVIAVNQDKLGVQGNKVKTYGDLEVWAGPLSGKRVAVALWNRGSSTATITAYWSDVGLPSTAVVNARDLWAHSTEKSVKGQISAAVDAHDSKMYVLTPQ
Sequence of Rap guanine nucleotide exchange factor 4 (Homo sapiens) (Q8WZA2 whole entry, looked up): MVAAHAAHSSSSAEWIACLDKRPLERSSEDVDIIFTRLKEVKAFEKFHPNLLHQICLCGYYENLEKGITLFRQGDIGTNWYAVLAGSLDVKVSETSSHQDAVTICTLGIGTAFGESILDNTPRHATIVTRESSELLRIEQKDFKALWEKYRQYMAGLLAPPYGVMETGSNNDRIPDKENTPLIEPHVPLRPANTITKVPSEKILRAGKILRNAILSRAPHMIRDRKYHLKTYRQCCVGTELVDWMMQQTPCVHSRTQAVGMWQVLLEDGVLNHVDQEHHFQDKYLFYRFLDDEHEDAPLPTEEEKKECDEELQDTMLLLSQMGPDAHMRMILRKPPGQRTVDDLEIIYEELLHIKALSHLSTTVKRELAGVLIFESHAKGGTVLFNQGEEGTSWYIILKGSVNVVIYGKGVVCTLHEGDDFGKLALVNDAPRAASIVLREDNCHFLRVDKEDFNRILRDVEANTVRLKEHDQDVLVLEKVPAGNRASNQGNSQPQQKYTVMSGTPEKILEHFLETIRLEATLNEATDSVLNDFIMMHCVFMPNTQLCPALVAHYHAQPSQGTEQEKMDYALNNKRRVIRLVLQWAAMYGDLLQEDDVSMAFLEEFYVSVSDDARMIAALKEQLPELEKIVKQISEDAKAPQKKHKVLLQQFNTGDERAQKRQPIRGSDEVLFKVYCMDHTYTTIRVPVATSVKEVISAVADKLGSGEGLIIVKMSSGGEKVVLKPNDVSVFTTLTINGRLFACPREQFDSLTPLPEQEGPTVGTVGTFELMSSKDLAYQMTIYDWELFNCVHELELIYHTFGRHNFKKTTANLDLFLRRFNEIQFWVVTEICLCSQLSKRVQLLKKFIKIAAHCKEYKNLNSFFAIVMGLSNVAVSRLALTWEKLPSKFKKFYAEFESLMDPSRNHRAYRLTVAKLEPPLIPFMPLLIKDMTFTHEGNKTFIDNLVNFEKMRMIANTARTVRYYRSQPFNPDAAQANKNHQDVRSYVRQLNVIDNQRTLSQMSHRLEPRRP

CCCN1CCc2cc(O)cc3c2C1Cc1ccc(O)c(O)c1-3 (stereo unspecified)
outcome [1]: inactive | Potency [2]: inactive

O=C(O)C1=CCCN(CCOC(c2ccc(C(F)(F)F)cc2)c2ccc(C(F)(F)F)cc2)C1
Z-AUC [3]: -1.16 (inactive) | Z-AUC ([3]; measured here: PEO1 parental Z-AUC): -0.857 | Z-AUC ([3]; measured here: PEO4 Z-AUC): -0.457

CCc1c(C(=O)OC)ncc2[nH]c3cc(OC)c(OC)cc3c12
outcome [4]: inactive | Potency [5]: 5.62 µM (active) | outcome [6]: inactive | outcome [7]: inactive | outcome [8]: inactive | outcome [9]: inactive | outcome [10]: inactive

COc1ccc2c(c1O)-c1c(OC)c(OC)cc3c1[C@H](C2)N(C)CC3
outcome [11]: inactive | outcome [12]: inactive | outcome [13]: inactive | outcome [14]: inactive

CNCC[C@@H](Oc1ccc(C(F)(F)F)cc1)c1ccccc1
Potency [2]: inactive

C[C@]12CC[C@H](O)CC1=CCC1C2CC[C@]2(C)C(=O)CC[C@@H]12 (stereo partly specified)
outcome [15]: inactive | outcome [1]: inactive | Potency [2]: inactive

O=C1C=CC(=O)c2c(O)cccc21
Potency [16]: inactive

O=C1c2ccccc2-c2cccc3cccc1c23
Potency [16]: inactive

ClC(Cl)=C(c1ccc(Cl)cc1)c1ccc(Cl)cc1
Potency [17]: inactive | outcome [18]: inactive | max response [19]: 6.36% and 34.1%

CCCN1CCc2cccc3c2C1Cc1ccc(O)c(O)c1-3 (stereo unspecified)
outcome [15]: inactive | outcome [1]: inactive

CCNc1nc(Cl)nc(NC(C)C)n1
Potency [20]: inactive | Potency [17]: inactive

C=CCc1ccc2c(c1)OCO2
outcome [11]: inactive | outcome [12]: inactive | outcome [13]: inactive | outcome [14]: inactive

O=C(OC1CCN(CCCl)CC1)C(c1ccccc1)c1ccccc1
outcome [4]: inactive | Potency [5]: 2.51 µM (active) | outcome [7]: inactive | outcome [8]: inactive | outcome [9]: inactive | outcome [10]: inactive | outcome [15]: inactive | activation [16]: 6.37% [at 17.1 µM, percent relative to cAMP agonist control] (inactive)

O=C(O)COc1ccc(Cl)cc1Cl
Potency [20]: inactive

CNC(=O)O/N=C/C(C)(C)SC
Potency [17]: inactive | outcome [18]: inactive | max response [19]: -48.7% and -22%

COc1cc2c(cc1O)CC1c3c(cc(O)c(OC)c3-2)CCN1C (stereo unspecified)
outcome [11]: inactive | outcome [12]: inactive | outcome [13]: inactive | outcome [14]: inactive

COc1cc2c(cc1-c1cc3cc4ccoc4cc3oc1=O)OCO2
Potency [16]: inactive

C=CCc1ccc(OC)cc1
Potency [20]: inactive | outcome [18]: inactive | max response [19]: -9.08%

CC(C)[C@@]1(NC(=O)[C@@H]2C[C@@H]3c4cccc5[nH]cc(c45)C[C@H]3N(C)C2)O[C@@]2(O)C3CCCN3C(=O)[C@H](Cc3ccccc3)N2C1=O (stereo partly specified)
outcome [15]: inactive

C[C@]12CC[C@H](O)C[C@@H]1CC[C@H]1[C@H]2CC[C@]2(C)C(=O)CC[C@@H]12
outcome [4]: inactive | outcome [6]: inactive | outcome [7]: inactive | outcome [8]: inactive | outcome [9]: inactive | outcome [10]: inactive

ClC1=C(Cl)C2(Cl)C3C(Cl)C=CC3C1(Cl)C2(Cl)Cl (stereo unspecified)
outcome [18]: inactive | max response [19]: -19.5%

O=S1OCC2C(CO1)C1(Cl)C(Cl)=C(Cl)C2(Cl)C1(Cl)Cl (stereo unspecified)
Potency [17]: 1.41 µM (active)

C#CCN(C)[C@@H](C)Cc1ccccc1
outcome [4]: inactive | Potency [5]: inactive | outcome [6]: inactive | outcome [7]: inactive | outcome [8]: inactive | outcome [9]: inactive | outcome [10]: inactive

CCOCN(C(=O)CCl)c1c(C)cccc1CC
Potency [20]: 50.1 µM (active)
